Measured values from PubChem BioAssay (EPA / NIEHS).
Records with an inconclusive call do not appear. Calls of active or inactive are those of the source. Rule for the calls: active = hit-call score of the fitted dose curve at least 0.9, where 1 is the maximum; inconclusive = response in the unintended direction; inactive = score below 0.9.

target: human Tropomyosin Receptor Kinase A (TRKA), NTRK1 (gene 4914) (UniProt P04629); experiment: NVS_ENZ_hTrkA: NovaScreen (NVS) Enzymatic Assay for human Tropomyosin Receptor Kinase A (TRKA) (AID 2283224)
Summary of the method: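 Recombinant human TrkA activity read after 1 h by fluorescence with electrophoretic mobility shift separating substrate and product. Primary screen in duplicate at 25 uM; actives were rerun in concentration-response up to 50 uM. Loss of signal versus DMSO.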

Sequence of human Tropomyosin Receptor Kinase A (TRKA), NTRK1 (gene 4914) (P04629 whole entry, looked up): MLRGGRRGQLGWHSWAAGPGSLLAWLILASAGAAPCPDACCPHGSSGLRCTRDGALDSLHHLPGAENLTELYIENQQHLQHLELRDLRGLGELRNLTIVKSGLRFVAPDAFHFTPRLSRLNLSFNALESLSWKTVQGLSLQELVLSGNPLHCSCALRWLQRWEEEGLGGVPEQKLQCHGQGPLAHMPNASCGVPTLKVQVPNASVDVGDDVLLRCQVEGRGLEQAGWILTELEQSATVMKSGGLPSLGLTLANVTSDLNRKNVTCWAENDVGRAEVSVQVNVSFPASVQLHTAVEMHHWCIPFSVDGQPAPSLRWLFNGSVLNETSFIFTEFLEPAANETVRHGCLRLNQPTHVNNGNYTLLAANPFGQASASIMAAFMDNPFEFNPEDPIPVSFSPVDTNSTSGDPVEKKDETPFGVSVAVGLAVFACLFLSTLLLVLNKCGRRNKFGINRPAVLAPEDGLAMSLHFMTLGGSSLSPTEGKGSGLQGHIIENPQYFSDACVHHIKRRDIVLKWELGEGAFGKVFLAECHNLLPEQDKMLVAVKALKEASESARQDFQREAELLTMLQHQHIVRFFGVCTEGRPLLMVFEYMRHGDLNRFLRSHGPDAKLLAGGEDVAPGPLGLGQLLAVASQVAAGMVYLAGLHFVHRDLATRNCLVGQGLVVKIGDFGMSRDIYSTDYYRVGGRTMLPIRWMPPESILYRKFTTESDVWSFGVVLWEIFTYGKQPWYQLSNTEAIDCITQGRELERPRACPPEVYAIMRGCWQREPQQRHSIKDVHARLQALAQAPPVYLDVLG

SMILES | outcome | AC50
CCCCCCCCCC(=O)O | inactive | –
CN1C(=O)N(c2ccccc2Br)Cc2cnc(Nc3ccc4c(c3)OCC(CO)O4)nc21 (stereo not drawn) | – | 493 nM (active)
O=C(O)Cc1cc(I)c(Oc2ccc(O)c(I)c2)c(I)c1 | – | 2580 nM (active)
